These results are taken from the supplement of paper PMC11417369.

In all, about 25,000 sequences were measured (“ln(normalized median fluorescence intensity)”: median about 7.1, highest 2% from about 10 on). Shown is part of a subset that was picked to be rich in the highest values.

The test has as its system PfSIP2 AP2 domain 1 (GST-tagged). The test is described as follows: gcPBM binding intensity (ln(normalized median fluorescence intensity)); higher = stronger DNA binding. The gist of the method:
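Using an Agilent 4 × 180k array, primer-extended double-stranded 36-bp intergenic genomic probes and negative controls were exposed for 1 h to GST-fused P. falciparum DNA-binding domains expressed in E. coli. Binding was carried out in 1× PBS with 1% milk, 0.2 mg/ml BSA, 0.5% salmon testes DNA and 0.03% Triton X-100, and protein was detected with Alexa488 anti-GST antibody and a 488 nm scan. Binding intensity is the highest Masliner-normalised natural-log median intensity across replicate spots of either probe orientation.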
As for TATAAATTAAAATGTGTGCACTAAATTGAAATAGAA, the “gcPBM binding intensity (ln)” value is 10.7.
Under AAGACAATATATGCAGTGCATATACATACATATATA stands 8.3; under “ATTAAAAAAAAAGAGCGTACAAATAATTACTTCTTT [XGTACX_site8262]”, 6.83; under “AGTGATACTAATTTTTGTACGCATAAAAGAATATTC [XGTACX_site6055]”, 6.97.
For “TATAAATATACAAACACACATACAAACATATATATA [CACACA_site1120]” the value was 7.27.
For GTCTAAAAATAAAAAGTGCATTTGTTTAATATTTTG the value was 9.52.
For “GCACATTTTTTTATCACACATATAATTACAATATAA [CACACA_site5585]”, the “gcPBM binding intensity (ln)” value came out at 7.74.
For “TAAATTGAGTATATTACACACATATAAATATATTAT [CACACA_site4027]” the value was 6.88.
Under “ACAAATTGTTAAAGGTGTACAATACATATATAAGAA [XGTACX_site4906]” stands 7.38; under “TGTGCATAAATTTATGCACACATAAAAAAAAAAAAA [CACACA_site8954]”, 9.95.
Under “TATATATATATGTGCACACATAATAAAAAAAAAAAT [CACACA_site3831]” stands 9.49.
Regarding CAATATATTATATGGGTGCAAACCACATATAAATAA, the “gcPBM binding intensity (ln)” value worked out at 10.9.
Take “AATGTGATAATATACACACACGCATATATATATATA [CACACA_site323]”: the “gcPBM binding intensity (ln)” value is 9.89.
Under “AAAATTAAAAATAACACACACATATATATATTTATA [CACACA_site2776]” stands 6.9; under “CATTAATAACAAAGTTGTACAAGATAATATTATATG [XGTACX_site6832]”, 7.26; under “AATATATTGCACCATTGGACCTGAATAATTCTTCCA [CACACA_negctrl_site1071]”, 10.6.
With “CTTCTTATTTTCTAATGTACGTACAAATCATTTATA [XGTACX_site2176]”, the “gcPBM binding intensity (ln)” value was found to be 8.
For “ATATATTATATTATATGTACTTAAAAAAGTGCAAAG [XGTACX_site318]” the value was 8.67; for “GAGAAATTTATACATACACACATATATATATTATAT [CACACA_site4038]”, 7.16.
Under AATATTTTATTTTGGGTGCAAAAGAATATTATTTCA stands 10.4.
For “ACATATATATATATTACACACACACTAATAAAATAA [CACACA_site7920]” the value was 7.24; for “AATATATTTTCCTGCAAACACACATATAAATGTGTA [CACACA_site532]”, 6.96; for “AAAAAAAAAAACAATACATGCATAATATTAATAAAA [TGCATGCA_site913]”, 6.96.
As for “ATAATTATTTAATATATATATATTATTTCGAATGTT [GTGCAC_negctrl_site688]”, the “gcPBM binding intensity (ln)” value was determined as 7.03.
For “AAAAAAAAAAAAAGCACACATATAAATATGAATAAA [CACACA_site1393]”, the “gcPBM binding intensity (ln)” value stood at 7.18.
In the case of “AATAGTCGGGTGCATACACACCTTAAATATAATATA [CACACA_site8271]”, the “gcPBM binding intensity (ln)” value was found to be 11.3.
On to “TACATATATTTTTATACATGCATAACTTAGGACTTT [TGCATGCA_site113]”, for which the “gcPBM binding intensity (ln)” value is 7.07.
Under “AAGAGGATACACAATGTGCACTTTTTTTTTTTTTTT [GTGCAC_site9415]” stands 10.5; under “AAAAGGAACGGACACACACACATATATATATATATA [CACACA_site5894]”, 9.31; under “TTTTTTTTTTTTTTGGTGCACATAGAAATTCTAAAA [GTGCAC_site9809]”, 11.3.
Under TTATATAGGCAGATGGTGCATCTATTTATAAGCAAC stands 10.7.
In the case of “TGAATATGTAAATGCACACCAAAAAAAAAAAAAAAA [CACACA_site3566]”, the “gcPBM binding intensity (ln)” value was determined as 7.29.
For TATTAATATATAGTAGTGCAATAAAGATATACTGAA the value was 8.3.
Under “TATATATATTTAAGGTGTACATAAATAACAAAATAT [XGTACX_site2641]” stands 7.47; under “ACATGTTCATAATTTTGTACATATTTTTATGAACAT [XGTACX_site3976]”, 7.12.
For “GTAGGCATTAAAAAATGTACAAAATATTATGAATTG [XGTACX_site1615]” the value was 6.85; for “TTTTGTAGTTTATAAATAAAAGAGAATATGGTGCTT [CACACA_negctrl_site413]”, 7.7; for “GTGATGGTACAATATACACACTTAAAAAAAAAAAAT [CACACA_site5360]”, 7.17.
On to “AAATAATAAAGTATAACACACATATTTATTTATATA [CACACA_site7822]”, for which the “gcPBM binding intensity (ln)” value was found to be 6.73.
Consider “ATATGGTGATATAGGTGTACATTTTGATGCTTATTT [XGTACX_site4283]”, for which the “gcPBM binding intensity (ln)” value turned out to be 6.95.
Under “ATATATTTTTTTTAGCGTACATGCAAAAAAAAAAAA [XGTACX_site4590]” stands 7.26; under TATTTCACTTTTTGTCTGCACTAAAATTTTATGGTA, 7.74.
For “ATATTTCATTTTTGTACACACAACGTTGGAGGGTTT [CACACA_site3043]” the value was 7.18; for “AAATACTTAACATTGGTGCATATTTGTAAAATTATT [GTGCAC_site9515]”, 10.7.
Consider “ACAAGTATTCCTTTTGCACACCTTTCTGCACCTTAT [CACACA_site3873]”, for which the “gcPBM binding intensity (ln)” value turned out to be 11.7.
For “TTCTAATATTTACATAATATATAGAAATATAAAGGT [XGTACX_negctrl_site504]” the value was 7.4; for GTAATAAGAATTATAGTGCAATGTAATACATTTATA, 7.97.
“AATAGTCGTGTGCATACACACCTTAACTATAATATA [CACACA_site6636]”: the “gcPBM binding intensity (ln)” value is 7.41.
For “TTTGTATAGTTGTAGGTGCATATCATTTTTAAATGT [GTGCAC_site9708]” the value was 10.4; for “TTTTGTTTATTATGATTCAAAATGATTTTATCTTTG [TGCATGCA_negctrl_site425]”, 6.71; for “GCATTATTATATATTTGTACATATTTTTTTTTAAAA [XGTACX_site5436]”, 7.3.
For “AGGTGCAAAAATAAAACATGCAAAAATAAAAATGAA [TGCATGCA_site502]”, the “gcPBM binding intensity (ln)” value stood at 9.93.
